# Screens as filed in PubChem BioAssay.
# Hits are enriched below; roughly 10% of the tested compounds scored in any of these assays.
# GPT2 inhibitor – GPT2 alanine aminotransferase inhibition. AID 1671188. actives 0.25% (n = 100,000). Potency, µM (series often up to 57.7 µM), for inactives: top-dose activity change, negative = inhibition, usual class: inhibitors. Q8TD30. Recombinant GPT2, coupled pyruvate oxidase/HRP Amplex Red fluorescence; also: % is scaled to controls: 0 for no effect and ±100 for the full control effect; nearly all actives have a fitted effect of over 60% in size
#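 Recombinant GPT2 (10ng/uL) with 250uM a-KG and 2mM L-alanine, 30 min at room temperature, in HEPES pH 7.5 buffer. Pyruvate detected by pyruvate oxidase/HRP/Amplex Red fluorescence after 30 min in the dark; AOA (50uM) as positive control.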
# HEK293 tox – kills HEK 293 cells | HEK 293 viability, ATP luminescence (CellTiter-Glo), 48-72 h | Potency, µM (series often up to 115 µM), for the others: at the highest dose activity change, negative = cytotoxicity, usual class: inhibitors | actives 6.6% (n = 94,000) | AID 1345083; also: % is scaled to controls: 0 for no effect and ±100 for the full control effect; nearly all actives have a fitted effect of over 60% in size
#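 CellTiter-Glo luminescence (cellular ATP) was read after 48 or 72 hr of compound exposure at 37 degree Celsius. Cells were HEK 293 plated at 250 cells/well.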
# FLuc inh – Photinus pyralis luciferase inhibition; AID 1347043; Potency, µM (doses to about 115 µM), actives largely listed as inhibitors; purified P. pyralis luciferase, luminescence, biochemical; P08659; actives 2.5% (n = 76,000); also: % is scaled to controls: 0 for no effect and ±100 for the full control effect; nearly all actives have a fitted effect of over 65% in size
#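 Biochemical qHTS: compound (6-point titration) added to 10uM D-luciferin plus 10uM ATP in Tris acetate pH 7.5 buffer with Mg, Tween-20 and BSA, then purified enzyme at 10nM; light output imaged.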
# NIH3T3 tox – NIH 3T3 cell cytotoxicity. NIH 3T3 viability, CellTiter-Glo ATP luminescence, 48-72 h. Potency, µM (titrated, usually from 96.7 µM), inactives show at the top dose activity change, negative = cytotoxicity, most hits filed as inhibitors. actives 4.3% (n = 94,000); also: % is scaled to controls: 0 for no effect and ±100 for the full control effect; nearly all actives have a fitted effect of over 55% in size
#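 ATP-dependent luminescence (CellTiter-Glo) served as the viability signal for NIH 3T3 cells treated with compound for 48 or 72 hr at 37 °C.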
# hNpr1 antagonist – blocks ANP-stimulated signaling of human Npr1 receptor. AID 1347048. P16066. HEK293 hNpr1 GloSensor cGMP, ANP-stimulated luminescence. actives 1.6% (n = 76,000). Potency, µM (top dose mostly 46.3 µM), without a hit: at the highest dose activity change, negative = inhibition, most hits filed as inhibitors; calls by dose curve; also: % is scaled to controls: 0 for no effect and ±100 for the full control effect; nearly all actives have a fitted effect of over 60% in size
# Target sequence (P16066 whole entry, looked up): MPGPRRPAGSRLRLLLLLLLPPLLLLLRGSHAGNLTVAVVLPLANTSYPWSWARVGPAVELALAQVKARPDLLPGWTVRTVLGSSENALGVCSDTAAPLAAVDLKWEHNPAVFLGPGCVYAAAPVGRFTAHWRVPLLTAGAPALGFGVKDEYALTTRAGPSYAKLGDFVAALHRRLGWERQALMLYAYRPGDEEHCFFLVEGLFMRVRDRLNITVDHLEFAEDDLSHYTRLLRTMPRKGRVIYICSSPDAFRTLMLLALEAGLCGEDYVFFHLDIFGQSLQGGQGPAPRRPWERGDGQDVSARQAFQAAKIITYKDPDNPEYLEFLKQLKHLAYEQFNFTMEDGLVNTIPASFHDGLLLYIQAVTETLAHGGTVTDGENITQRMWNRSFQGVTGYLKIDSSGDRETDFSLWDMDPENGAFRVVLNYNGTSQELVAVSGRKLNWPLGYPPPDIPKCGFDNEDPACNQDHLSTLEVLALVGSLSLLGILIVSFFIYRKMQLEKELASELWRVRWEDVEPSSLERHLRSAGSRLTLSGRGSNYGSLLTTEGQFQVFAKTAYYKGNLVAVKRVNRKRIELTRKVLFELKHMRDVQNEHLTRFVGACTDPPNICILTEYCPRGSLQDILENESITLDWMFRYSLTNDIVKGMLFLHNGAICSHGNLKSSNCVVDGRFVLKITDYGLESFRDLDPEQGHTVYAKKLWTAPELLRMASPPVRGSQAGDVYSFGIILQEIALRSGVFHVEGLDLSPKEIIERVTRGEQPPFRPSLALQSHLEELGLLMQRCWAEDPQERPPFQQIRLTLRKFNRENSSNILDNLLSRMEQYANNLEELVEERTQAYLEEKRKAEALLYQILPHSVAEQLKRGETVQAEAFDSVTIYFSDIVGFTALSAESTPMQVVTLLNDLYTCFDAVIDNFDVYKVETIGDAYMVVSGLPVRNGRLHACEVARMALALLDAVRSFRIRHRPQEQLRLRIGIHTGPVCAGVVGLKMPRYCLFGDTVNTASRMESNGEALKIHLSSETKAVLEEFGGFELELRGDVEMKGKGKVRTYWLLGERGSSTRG
#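 Compound pre-incubated 30 min at room temperature on GloSensor-loaded HEK293 cells stably carrying hNpr1 and the pGS-40F cGMP biosensor. Stimulation uses hNppA at 0.1 nM final; luminescence is taken at baseline and 20 min post-agonist.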
# NPR1 antag cnf – hNpr1 antagonism, confirmation assay | AID 1347044 | shares compounds with hNpr1 antagonist | HEK293 hNpr1 cGMP GloSensor luminescence, ANP-stimulated | Potency, µM (series often up to 57.6 µM), for inactives: at the top dose activity change, negative = inhibition, hits mostly inhibitors | actives 76% (n = 1,400); calls by dose curve; also: nearly all actives have a fitted effect of over 70% in size
# NPR2 antag – antagonizes human Npr2, subtype selectivity check. Potency, µM (series often up to 57.6 µM), inactives show top-dose activity change, negative = inhibition, most hits filed as inhibitors. AID 1347046. actives 67% (n = 1,400). shares compounds with hNpr1 antagonist. HEK293 hNpr2 GloSensor cGMP luminescence, CNP-stimulated; calls by dose curve; also: nearly all actives have a fitted effect of over 70% in size
# FLuc inh counter – FLuc enzyme inhibition, Npr1 counter-screen; shares compounds with hNpr1 antagonist; purified FLuc enzyme, luminescence, Km substrate; Potency, µM (highest dose often 57.6 µM), for the others: at the highest dose activity change, negative = inhibition, usual class: inhibitors; actives 0.7% (n = 1,400); AID 1347047; also: 0% is about no effect
# GloSensor ctrl – reduces cGMP signal in GloSensor control cells | Potency, µM (doses to about 57.6 µM), inactives show top-dose activity change, negative = inhibition, hits mostly inhibitors | actives 69% (n = 1,400) | shares compounds with hNpr1 antagonist | HEK293 GloSensor cGMP, SNP-stimulated, luminescence; calls by dose curve; also: % is scaled to controls: 0 for no effect and ±100 for the full control effect; nearly all actives have a fitted effect of over 70% in size
# An asterisk follows results filed as active; i = inactive; u = inconclusive; x = no result shown; [ ] = another dose, or the depositor's remark. Unless noted, calls follow the shape of the dose curve; as a rule, active = well fitted curve in the direction sought with a large enough effect; inconclusive = small, poorly fitted or top-dose-only effect, or another doubt; inactive = no such curve, though single readings can be large; an effect the other way counts as inactive or inconclusive. Potency is read from the fitted curve at half-maximal effect.
SMILES,GPT2 inhibitor,HEK293 tox,FLuc inh,NIH3T3 tox,hNpr1 antagonist,NPR1 antag cnf,NPR2 antag,FLuc inh counter,GloSensor ctrl
CC1=NOC2(CCN([S+](=O)([O-])c3cccs3)C2)C1 (centres undefined),u,-8.1%[172 µM],i,-12.2%[138 µM],11.6%[70.6 µM],x,x,x,x
CC(C)NC(=O)C1CCN(c2nccc(Nc3ccccc3Cl)n2)CC1,i,u,x,u,x,x,x,x,x
CC1=C(C(=O)OC(C)C)C(c2ccccc2C)N2C(CC(=O)NCC3CC3)=CSC2=N1 (centres undefined),-5.6%,10µM*,i,u,u,u,u,-0.7%,u
COc1ccc(C(=O)N2CCC(c3n[nH]c(=O)n3-c3ccc(C)cc3)CC2)cc1OC,-13.4%,32.7%,i,u,0.0%,x,x,x,x
O=C(C1CCCN(Cc2cccc(-c3ccsc3)c2)C1)N1CCOCC1 (centres undefined),i,u,x,u,x,x,x,x,x
O=C(Nc1ccc(Cl)cc1)c1nc2c(o1)CCN(Cc1ccncc1)CC2,0.2%[88.5 µM],u,i,u,1.26µM*,3.53µM*,3.53µM*,-22.2%[86.2 µM],3.53µM*
CC(C)c1ccc(C(=O)N2CCC(Cc3nc(-c4ccc(F)cc4)no3)CC2)cc1,i,u,i,u,1.41µM*,1.37µM*,1.72µM*,-0.2%,1.37µM*
O=C(Nc1cc(-c2cccnc2)nn1-c1ccccc1)c1ccc(Cl)nc1,-4.9%,-27.0%,x,u,x,x,x,x,x
NC(=O)c1cc(-c2ccccc2F)cc2c1OCCN2Cc1cccnc1,-0.7%[88.5 µM],u,i,u,-18.4%[70.6 µM],x,x,x,x
Cc1ccc(CNC(=O)N2CCC(Cc3ccc(C(=O)NC4CC4)cc3)CC2)cc1,-10.3%,u,i,u,u,u,u,0.2%,u
O=C1OCC2=C1C(c1ccc(Cl)cc1)NC(=O)N2CC(=O)N1CCC(Cc2ccccc2)CC1 (centres undefined),i,28.2µM*,i,u,12.6µM*,19.3µM*,24.3µM*,-1.2%,19.3µM*
O=C(Cn1nc2c(cc1=O)CCCC2)N1CCSCC1,i,12.6%,i,i,0.6%,x,x,x,x
Cc1cccc2c1nc1n2[C@@H](CNCc2ccc(S(C)(=O)=O)cc2)COC1,i,u,i,u,25.1µM*,31.4µM*,35.3µM*,0.0%[86.2 µM],22.2µM*
Cc1c(F)cccc1NC(=O)N1CCC(n2cnnc2C2CC2)C1 (centres undefined),-0.9%,1.5%,i,-6.7%,1.2%,x,x,x,x
O=C1Nc2ccccc2CN(CC2CCCCC2)C12CCNC2 (centres undefined),-1.5%,89.1µM*,x,22.4µM*,x,u,13.5µM*,4.4%,-7.4%
Cc1nn2c(c1-c1ccccc1Oc1ccccc1)N(Cc1cccc(O)c1)CCC2,-13.3%[88.5 µM],22.4µM*,i,14.1µM*,2.51µM*,11.1µM*,25µM*,0.3%[86.2 µM],11.1µM*
CNC(=O)[C@@H]1CN(C(=O)c2cncn2C)C[C@H]1COC,u,-11.5%,i,-6.5%,0.8%,x,x,x,x
